TGFb SMAD3 inh – blocks TGF-b signaling; HepG2 CAGA-GFP TGF-b/SMAD3 reporter, GFP fluorescence, 18 h; TGF-beta stimulated, 500 pg/mL final; Potency, µM (highest dose often 46.1 µM), without a hit: at the highest dose activity, negative = inhibition, usual class: inhibitors; 1.2% of 410,000 active; note: % is set by controls: 0 for no effect and ±100 for the full control effect; nearly all actives have a fitted effect of over 65% in size
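Inhibition of TGF-beta-driven CAGA-GFP reporter expression in HEPG2 cells is measured by cellular GFP fluorescence after 18 h stimulation with 500 pg/mL recombinant TGF-beta in 1% FBS medium at 37 degrees C.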
HepG2 tox – HepG2 cytotoxicity, counter-screen for TGF-b inhibitors; HepG2 CAGA-GFP viability, ATP luminescence, 18 h; Potency, µM (highest dose often 46.1 µM), inactives show at the highest dose activity change, negative = cytotoxicity, most hits filed as cytotoxic; 0.76% of 410,000 active; AID 588856
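HepG2 CAGA-GFP cells (1000/well, DMEM with 1% FBS) received compound, then TGF-beta at 500 pg/mL final, and were incubated 18 hours at 37 degrees C. Viability was read by CellTiter-Glo luminescence. Media-only wells were set as complete cell-killing and DMSO as no toxicity.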
KB-V1 cytotox – KB-V1 MDR subline cytotoxicity | KB-V1 MDR cells viability, CellTiter-Glo, 72 h | Potency, µM (titrated, usually from 46.1 µM), actives largely listed as cytotoxic | 3.4% of 400,000 active | AID 1347076; note: % is set by controls: 0 for no effect and ±100 for the full control effect; nearly all actives have a fitted effect of over 60% in size
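Luminescent ATP read-out (CellTiter-Glo, 10 min) measures survival of drug-selected KB-V1 MDR cells after 72 h, 37 degrees C compound exposure. Medium: phenol-red-free DMEM, 10% FBS. Values from fitted concentration-response curves.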
HT1080 IDH1KD tx – toxicity to HT-1080 IDH1 knockdown cells (counter line). HT-1080 IDH1 knockdown viability, ATP luminescence, 48 h. Potency, µM (doses to about 46.1 µM), inactives show at the highest dose activity, negative = toxicity, most hits filed as cytotoxic. 2% of 360,000 active;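 note: 0% = DMSO wells and -100% = cell-free medium wells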
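IDH1KD HT-1080 cells, 750/well, RPMI + 5% FBS; compound pinned after 2 h settling; 48 h, 37 °C; CellTiter-Glo luminescence; % activity normalised to DMSO and no-cell wells; curves fitted, classed by r2 and efficacy.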
HT1080NT lethal – kills 2HG-producing HT-1080-NT fibrosarcoma cells; HT-1080-NT fibrosarcoma viability, CellTiter-Glo ATP luminescence, 48 h; Potency, µM (series often up to 46.1 µM), for the others: top-dose activity, negative = less viability, actives largely listed as cytotoxic; 1.6% of 360,000 active;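 note: NT is the 2HG producing partner of a matched IDH1 knockdown line; 0% = DMSO-treated cells and -100% = media-only wells without cells; nearly all actives have a fitted effect of over 55% in size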
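Read-out is CellTiter-Glo luminescence after 10 minutes at room temperature, following 48 hours' compound treatment of HT-1080-NT cells (750 cells/well, RPMI, 5% FBS, 37 degrees C).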
KB-3-1 cytotox – kills parental KB-3-1 adenocarcinoma cells; KB-3-1 viability, CellTiter-Glo ATP luminescence, 72 h; Potency, µM (doses to about 46.1 µM), usual class: cytotoxic; 1.4% of 400,000 active; AID 1347075; note: % is set by controls: 0 for no effect and ±100 for the full control effect; nearly all actives have a fitted effect of over 60% in size
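Parental KB-3-1 adenocarcinoma cells in phenol-red-free DMEM with 10% FBS were pin-treated with compounds at several concentrations, incubated 72 h at 37 °C, and viability read by CellTiter-Glo luminescence; concentration-effect curves were fitted after normalization.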
* hit, by the source's call; i = inactive; ? = inconclusive; . = no result given; ! = not confirmed by another sample; [ ] = dose if it differs, or a comment. In the library only some 6.6% were active in any assay of this set; here they are far more common. Calls come from the whole dose curve; as a rule, active = well fitted curve in the direction sought with a large enough effect; inconclusive = small, poorly fitted or top-dose-only effect, or another doubt; inactive = no such curve, though single readings can be large; an effect the other way counts as inactive or inconclusive. Potency is the fitted concentration of half-maximal effect.

SMILES	TGFb SMAD3 inh	HepG2 tox	KB-V1 cytotox	HT1080 IDH1KD tx	HT1080NT lethal	KB-3-1 cytotox
Cc1cc(C)nc(N2CCCC(C(=O)NCCc3cccc(F)c3)C2)n1 (centres undefined)	?	2%	18µM*	-1%	10%	i
Cc1ccc(Cc2nc3ccccc3nc2SCC(=O)N2CCCCC2)cc1	0%	-34%	.	.	.	.
COc1cc(CNn2nnnc2N)cc(Br)c1OCc1c(Cl)cccc1Cl	0%	-31%	21µM*	?	-9%	?
CC(C)(CN1CCNCC1)NS(=O)(=O)c1ccc(Cl)cc1	?	25µM*	i	?	-4%[9.24 µM]	21µM*
CCOC(=O)c1ccc(NC(=O)Cn2ncc(Cl)c(Cl)c2=O)cc1	?	16µM*	?	4.6µM*	16µM*	?
O=C(C1CCN(S(=O)(=O)c2cccnc2)CC1)N1CCN(c2ccc(Cl)cc2)CC1	?	-20%	6.5µM*	?	?	13µM*
CC(CNC(=O)c1cnn(-c2ccc(F)cc2)c1-n1cccc1)c1ccccc1 (centres undefined)	10µM*	-9%	21µM*	.	.	?
c1ccc2c(c1)CNc1ccccc1-2	-2%	-15%	.	0%	-5%	.
Cc1nc(N2CCN(c3ccccn3)CC2)c2c(C)c(C(=O)Nc3ccc(F)cc3Cl)sc2n1	-14%	-41%	?	0%	0%	?
CN1C/C(=C/c2cccnc2)C(=O)/C(=C/c2cccnc2)C1	2.8µM*	-77%	15µM*	?	?	?
COc1ccc(C)cc1N1CC(C(=O)Nc2ccccc2N2CCCCC2)CC1=O (centres undefined)	-1%	0%	i	10%	12%	i
CN(CC(=O)NCCN1CCN(Cc2ccccc2)CC1)S(=O)(=O)c1cccc2nsnc12	-17%	2%	i	-11%	0%	i
O=C(Nc1nc2n(n1)C(c1ccc(Cl)cc1)CC(c1ccc(Cl)cc1)N2)c1ccco1 (centres undefined)	?	-42%	?	23µM*	23µM*	?
COc1ccccc1CC(=O)NC1CCCCCC1	-1%	5%	i	10%	3%	i
COc1ccc(CCN(C)c2ncnc3sccc23)cc1OC	-17%	-11%	i	-7%	-16%	i
CC(C)(C)c1ccc(S(=O)(=O)N2CCC(O)(c3ccc(Cl)cc3)CC2)cc1	13µM*	-44%	?	-22%	?	?
COc1ccccc1CNC(=O)CSc1ncc(S(=O)(=O)c2ccc(C)c(Cl)c2)c(=O)[nH]1	4%	-5%	i	.	.	i
CC(C)NC(=O)C1(C)CN(S(C)(=O)=O)CC(=O)N1Cc1cccc(C(F)(F)F)c1 (centres undefined)	.	.	i	-15%	-12%	i
COc1ccc(N2C[C@H](CSC)[C@@H](CC(=O)Nc3ccc(Br)cc3)C2=O)cc1	-28%	-56%	8.2µM*	-25%	-14%	i
CCN(CC)S(=O)(=O)c1ccc(N2CCOCC2)c(NC(=O)c2nn(C(C)C)c(=O)c3ccccc23)c1	-1%	5%	?	-4%	1%	i
NC(=O)c1c(NC(=O)c2ccc([N+](=O)[O-])o2)sc2c1CCCC2	?	-25%	?	?	?	16µM*
c1ccc(Nc2nc(NCc3ccco3)c3ccccc3n2)cc1	?	-77%	?	23µM*	21µM*	?
O=C(Nc1ccncc1)C1C(=O)c2ccccc2N(Cc2ccccc2)C1=O (centres undefined)	-16%	-39%	i	.	.	i
O=C(Nc1nc(-c2ccccn2)cs1)c1ccc(Cl)s1	?	-15%	?	4.1µM*	?	?
CCOc1ccccc1NC(=O)Cn1nnc(C(=O)NCc2ccco2)c1N	?	-11%	0.26µM*	0.041µM*	?	0.01µM*
SMILES	TGFb SMAD3 inh	HepG2 tox	KB-V1 cytotox	HT1080 IDH1KD tx	HT1080NT lethal	KB-3-1 cytotox
COc1cc(CN(C(=O)COc2ccccc2Cl)c2ccccn2)cc(OC)c1OC	-12%	-11%	i	.	.	i
O=C1CC(c2ccc3c(c2)OCO3)c2cc3c(cc2N1)OCCO3 (centres undefined)	-9%	-14%	i	-10%	-16%	i
COc1ccc(Nc2c3c(nc4ccccc24)CCC3)cc1	11µM*	-47%	21µM*	?	23µM*	?
COc1ccc(Cn2ccnc2SCC(=O)Nc2cc(C(F)(F)F)ccc2Cl)cc1	-34%	-34%	.	.	.	.
O=C1c2ccccc2NC(c2ccc(-c3ccc(Br)cc3)o2)N1O (centres undefined)	?	-29%	?	11µM*	7.9µM*	?
CN(C)c1ccc(/C=C/c2ccc3ccccc3[n+]2C)cc1	2.2µM*	7.1µM*!	?	1.3µM*	?	0.33µM*!
COC(=O)C1=C(C)N(c2ccc(Cl)c(Cl)c2)C(=O)C1	?	-11%	i	?	15µM*	?
COc1cc(S(=O)(=O)O)c(C)cc1N=Nc1c(O)ccc2cc(S(=O)(=O)O)ccc12	-11%	2%	i	.	.	i
CCC(C(=O)N1CCN(c2ccccc2)CC1)n1c(C)c2cnn(-c3ccccc3)c(=O)c2c1C (centres undefined)	?	-14%	i	.	.	i
Cc1ccc(C)c(NS(=O)(=O)c2cc(C(=O)NCCSC3CCCCC3)ccc2C)c1	?	-29%	?	?	?	i
C/C=C/COC(=O)c1[nH]c2c(c1C)C(=O)CC(c1ccco1)C2 (centres undefined)	?	-10%	i	0.65µM*	1µM*	i
CCCC/C=C/[C@H](C)[C@@](C)(COC(=O)c1ccc(Br)cc1)Cc1ccccc1	6%	-3%	.	.	.	.
COc1cccc(OCC(=O)N(C)Cc2nc(-c3cccc(C)c3)no2)c1	-12%	-73%	23µM*	-15%	-20%	i
COCCNC(=S)N/N=C(\C)c1ccc(Cl)c(Cl)c1	8.9µM*	-58%	i	11%	11%	i
COC(=O)C1=C(C)NC(=O)CC1c1cc(Br)ccc1F (centres undefined)	-12%	-1%	?	-2%	-2%	i
CCOc1ccccc1NC(=O)Cn1nnc(C(=O)NCc2ccc3c(c2)OCO3)c1N	0%	3%	?	12µM*	?	9.2µM*
CCn1c(=O)c2c(nc3n2CCN3c2ccc(OC)cc2)n(C)c1=O	3%	-5%	i	.	.	i

Bioassay records as filed in PubChem.
